Test results: PubChem BioAssay
Active and inactive are the calls of the source.

How the values were obtained:
[1] = binders of probe aFSTL3 on microarray, primary screen, stem cell growth factor project, biochemical, small-molecule microarray, fluorescence 635/667 (AID 1064); details: higher = more signal;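 further: measures binding of the biotinylated anti-FSTL3 antibody to printed compounds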
[2] = binders from COS7 lysate, DM2A8 probe, primary screen, torsin A project, cell lysate, small-molecule microarray, fluorescence 635/667 (AID 1065); details: higher = more signal, COS7 lysate expressing mutant human TOR1A
[3] = binders of probe aFGF2 on microarray, primary screen, stem cell growth factor project, biochemical, small-molecule microarray, fluorescence 635/667 (AID 1067); details: higher = more signal;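 further: measures binding of biotinylated aFGF2 protein to printed compounds on slides; z-score merges feature fluorescence and signal-to-noise across triplicate slides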
[4] = binders of probe aFGF10 on microarray, primary screen, stem cell growth factor project, biochemical, small-molecule microarray, fluorescence 635/667 (AID 1071); details: higher = more signal;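 further: score merges 667 nm spot intensity and signal to noise from triplicate slides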
[5] = molecular target: Neurogenic locus notch homolog protein 2 (Homo sapiens) (UniProt Q04721); assay: Notch2 binders on small-molecule microarrays, primary screen, biochemical, small-molecule microarray, 635 nm fluorescence, stem cell growth factors (AID 1073); details: Notch2 binding, higher = more signal
[6] = molecular target: Pro-neuregulin-1, membrane-bound isoform (Homo sapiens) (UniProt Q02297); assay: NRG1 binders on small-molecule microarrays, primary screen, psychiatric disease protein project, biochemical, small-molecule microarray, fluorescence 635/667 (AID 1075); details: NRG1 binding, 635 nm fluorescence, higher = more signal;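 further: score combines 667 nm spot fluorescence with signal to noise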
[7] = system: Neuregulin-1 EGF-like domain; assay: binders of neuregulin-1 EGF-like domain, primary screen, biochemical, small-molecule microarray, 635 nm fluorescence (AID 1081); details: small-molecule microarray binding, higher = more signal;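 further: binding of the protein to compounds printed on small-molecule microarray slides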
[8] = FRG1 promoter luciferase signal modulators, primary screen, FRG1 inhibition for FSHD, cell-based, C2C12 myotubes, firefly/Renilla luciferase, luminescence (AID 1084); details: higher = more signal, called active from +8 up or from −8 down
[9] = binders of probe aFST on microarray, primary screen, stem cell growth factor project, biochemical, small-molecule microarray, fluorescence 635/667 (AID 1086); details: higher = more signal;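 further: score merges 667 nm fluorescence with signal-to-noise of each printed compound spot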
[10] = binders of probe aHhip on microarray, primary screen, stem cell growth factor project, biochemical, small-molecule microarray, fluorescence 635/667 (AID 1087); details: higher = more signal;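 further: score merges spot fluorescence at 667nm with spot signal to noise ratio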

Neurogenic locus notch homolog protein 2 (Homo sapiens), sequence (Q04721 whole entry, looked up, canonical isoform): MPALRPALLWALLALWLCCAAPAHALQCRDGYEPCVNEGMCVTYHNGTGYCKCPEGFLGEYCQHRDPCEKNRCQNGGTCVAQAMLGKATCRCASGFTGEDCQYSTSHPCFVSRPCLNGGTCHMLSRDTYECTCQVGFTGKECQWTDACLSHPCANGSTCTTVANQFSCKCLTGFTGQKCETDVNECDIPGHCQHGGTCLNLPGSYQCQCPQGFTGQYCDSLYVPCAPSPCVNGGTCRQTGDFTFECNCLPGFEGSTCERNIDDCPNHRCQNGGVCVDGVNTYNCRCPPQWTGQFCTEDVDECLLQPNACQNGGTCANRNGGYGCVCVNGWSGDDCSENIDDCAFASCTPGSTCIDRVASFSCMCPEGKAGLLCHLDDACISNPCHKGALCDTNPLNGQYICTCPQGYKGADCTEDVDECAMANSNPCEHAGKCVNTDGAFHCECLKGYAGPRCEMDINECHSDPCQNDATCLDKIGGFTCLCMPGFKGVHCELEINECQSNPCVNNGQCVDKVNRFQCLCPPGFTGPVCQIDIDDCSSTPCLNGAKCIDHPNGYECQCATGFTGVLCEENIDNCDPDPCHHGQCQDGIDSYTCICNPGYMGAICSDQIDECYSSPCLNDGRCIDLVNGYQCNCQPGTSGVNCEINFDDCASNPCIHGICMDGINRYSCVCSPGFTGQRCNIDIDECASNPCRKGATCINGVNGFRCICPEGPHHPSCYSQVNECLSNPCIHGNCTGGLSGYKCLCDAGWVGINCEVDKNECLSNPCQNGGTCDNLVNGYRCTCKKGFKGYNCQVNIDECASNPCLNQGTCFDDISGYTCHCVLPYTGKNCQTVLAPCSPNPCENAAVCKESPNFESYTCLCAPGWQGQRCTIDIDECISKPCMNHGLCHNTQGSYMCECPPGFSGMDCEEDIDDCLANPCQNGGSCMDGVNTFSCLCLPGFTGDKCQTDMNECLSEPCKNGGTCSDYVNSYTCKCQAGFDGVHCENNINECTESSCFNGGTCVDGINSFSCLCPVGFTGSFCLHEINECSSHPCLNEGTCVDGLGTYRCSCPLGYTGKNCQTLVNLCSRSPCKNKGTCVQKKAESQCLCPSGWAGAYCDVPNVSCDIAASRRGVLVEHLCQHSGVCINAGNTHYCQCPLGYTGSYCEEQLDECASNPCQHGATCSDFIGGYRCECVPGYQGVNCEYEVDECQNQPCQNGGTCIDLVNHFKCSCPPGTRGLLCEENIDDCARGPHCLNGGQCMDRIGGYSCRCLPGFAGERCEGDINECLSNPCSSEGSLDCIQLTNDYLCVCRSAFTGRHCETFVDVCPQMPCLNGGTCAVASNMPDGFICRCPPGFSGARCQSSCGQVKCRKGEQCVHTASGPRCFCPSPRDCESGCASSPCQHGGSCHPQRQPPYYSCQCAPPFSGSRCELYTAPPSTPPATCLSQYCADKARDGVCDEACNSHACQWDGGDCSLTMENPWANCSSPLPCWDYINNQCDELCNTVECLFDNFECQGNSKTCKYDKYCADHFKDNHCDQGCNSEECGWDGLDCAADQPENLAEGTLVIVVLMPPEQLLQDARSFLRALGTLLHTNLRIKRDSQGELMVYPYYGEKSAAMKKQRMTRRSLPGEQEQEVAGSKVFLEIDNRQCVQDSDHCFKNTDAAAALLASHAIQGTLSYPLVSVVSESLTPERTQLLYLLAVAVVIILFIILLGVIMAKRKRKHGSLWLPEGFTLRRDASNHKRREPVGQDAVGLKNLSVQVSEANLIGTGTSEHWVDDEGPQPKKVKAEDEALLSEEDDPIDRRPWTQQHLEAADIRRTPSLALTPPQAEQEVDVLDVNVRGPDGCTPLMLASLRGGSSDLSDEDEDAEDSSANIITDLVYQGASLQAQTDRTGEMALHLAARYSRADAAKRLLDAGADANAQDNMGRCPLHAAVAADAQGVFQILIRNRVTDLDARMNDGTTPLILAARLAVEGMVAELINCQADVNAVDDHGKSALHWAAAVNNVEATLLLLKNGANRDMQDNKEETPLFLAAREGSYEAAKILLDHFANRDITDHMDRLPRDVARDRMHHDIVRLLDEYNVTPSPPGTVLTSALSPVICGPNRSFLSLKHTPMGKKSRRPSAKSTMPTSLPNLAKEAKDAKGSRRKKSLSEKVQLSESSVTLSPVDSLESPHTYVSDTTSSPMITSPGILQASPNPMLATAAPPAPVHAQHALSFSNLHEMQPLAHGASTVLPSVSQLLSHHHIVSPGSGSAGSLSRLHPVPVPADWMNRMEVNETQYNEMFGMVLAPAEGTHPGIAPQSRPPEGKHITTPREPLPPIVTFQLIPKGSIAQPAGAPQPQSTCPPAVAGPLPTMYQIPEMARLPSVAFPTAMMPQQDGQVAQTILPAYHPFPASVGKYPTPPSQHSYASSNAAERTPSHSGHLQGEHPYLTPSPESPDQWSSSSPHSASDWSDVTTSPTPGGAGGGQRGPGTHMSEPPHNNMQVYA
Pro-neuregulin-1, membrane-bound isoform (Homo sapiens), sequence (Q02297 whole entry, looked up, the tested form may be a part, canonical isoform): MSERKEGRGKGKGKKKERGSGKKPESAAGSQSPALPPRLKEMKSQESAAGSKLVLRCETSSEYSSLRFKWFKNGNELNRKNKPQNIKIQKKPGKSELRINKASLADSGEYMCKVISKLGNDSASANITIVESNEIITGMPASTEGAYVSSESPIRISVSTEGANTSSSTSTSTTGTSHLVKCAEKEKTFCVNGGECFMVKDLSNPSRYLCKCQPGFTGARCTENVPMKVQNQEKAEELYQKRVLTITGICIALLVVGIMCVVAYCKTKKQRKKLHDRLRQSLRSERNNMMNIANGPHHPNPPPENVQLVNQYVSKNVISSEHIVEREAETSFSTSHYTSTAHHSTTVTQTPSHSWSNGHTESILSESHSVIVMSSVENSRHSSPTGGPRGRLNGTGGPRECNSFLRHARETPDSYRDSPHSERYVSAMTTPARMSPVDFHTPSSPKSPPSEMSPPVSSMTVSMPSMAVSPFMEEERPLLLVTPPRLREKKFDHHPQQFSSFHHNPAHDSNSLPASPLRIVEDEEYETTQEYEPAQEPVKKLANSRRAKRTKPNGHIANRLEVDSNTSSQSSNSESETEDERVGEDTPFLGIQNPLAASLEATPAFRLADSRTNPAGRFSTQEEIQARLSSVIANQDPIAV

Structure (SMILES) | composite z-score [1] | composite z-score [2] | composite z-score [3] | composite z-score [4] | composite z-score [5] | composite z-score [6] | composite z-score [7] | z-score [8] | composite z-score [9] | composite z-score [10]
CC(CCN1CCc2nc(-c3ccccc3)c(-c3ccccc3)cc2C1)=NOC[C@@H](O)COCc1ccco1 | -0.278 | 0.424 | -0.0598 | 0.111 | 0.303 | 0.268 | 0.792 | 0.515 (inactive) | -0.0187 | -0.261
C[C@@H](c1ccccc1)N1C(=O)[C@H]2[C@H]3[C@H](O)[C@H](O)CC(=NOCc4ccccc4)[C@H]3CC[C@H]2C1=O | -0.393 | 0.0852 | -0.0667 | 0.0945 | 0.39 | 0.381 | 1.22 | -0.405 (inactive) | 0.317 | -0.0383
CCOC(=O)C1=NO[C@]2(C=C(Br)C3(OCCCO3)[C@H]3O[C@H]32)C1 | 0.0733 | 2.19 | -0.116 | -0.229 | -0.212 | -0.722 | -0.208 | 0.293 (inactive) | -0.132 | -0.0726
COc1ccc(COC(=O)NN=C2C[C@@H](O)[C@@H](O)[C@@H]3[C@@H]4C(=O)N(c5ccc(F)cc5F)C(=O)[C@@H]4CC[C@H]23)cc1 | 1.64 | -0.398 | -0.128 | -0.088 | -0.412 | 0.461 | 0.179 | 0.398 (inactive) | 1.28 | -0.0645
CO[C@@H]1C=CCC(=O)N2CCC[C@H]2C(=O)OC[C@@H](C)C(=O)OC[C@H]1C | -0.605 | 1.7 | -0.159 | 0.492 | 0.156 | -0.582 | 0.477 | -1.15 (inactive) | 0.274 | 0.238
C[C@H]1CC[C@H]2C(=O)OC(CO)CN2[C@@H]1c1ccc(Br)cc1 (stereo not given in full) | -0.321 | 0.414 | -0.145 | -0.0786 | -0.453 | -0.365 | 0.374 | -0.761 (inactive) | -0.104 | -0.0645
COc1ccc(C#C[C@@H]2C=C[C@H](OC(C)=O)[C@@H](COC(C)=O)O2)cc1 | -0.068 | 0.101 | -0.0769 | 0.288 | 0.395 | 0.198 | -0.0975 | 0.742 (inactive) | -0.0985 | -0.191
O=C(C=Cc1ccc2c(c1)OCO2)c1ccc(F)cc1 | -0.0346 | 0.668 | 0.0173 | 0.3 | -0.207 | -0.204 | -0.0248 | 0.964 (inactive) | 0.348 | -0.0994
CC(C)CON=C1[C@H]2CCn3c(=O)n(Cc4cc5c(cc4Cl)OCO5)c(=O)n3[C@H]2[C@H](O)[C@@H]2O[C@H]12 | -0.293 | 0.493 | -0.079 | 0.258 | 0.394 | 0.142 | 0.497 | 0.354 (inactive) | 0.0082 | 0.235
COC(=O)[C@@H]1CC[C@H](C)[C@@H](c2ccc(C)cc2)N1C(=O)c1ccc(C=NO[C@@H]2O[C@H](COC(C)=O)[C@@H](OC(C)=O)[C@H](OC(C)=O)[C@H]2OC(C)=O)cc1 | -0.241 | 0.427 | -0.0985 | 0.514 | 0.527 | 0.0818 | 0.319 | 0.861 (inactive) | 0.337 | 0.0749
CCOC(=O)[C@H](CC(C)C)NC(=O)CCC1CC(OC(=O)NCc2ccc3c(c2)OCO3)CC2(CCCC(COC(=O)NCC3CCCCC3)O2)O1 (stereo not given in full) | -0.203 | 1.06 | -0.11 | 0.443 | 0.6 | 0.292 | 1.02 | 0.807 (inactive) | 0.293 | -0.255
C[C@@H]1NC(=O)[C@@H](C)COC(=O)[C@H](C)NC(=O)[C@@H](C)COC1=O | -0.537 | 0.472 | -0.121 | 0.489 | 0.51 | -0.292 | 1.14 | -3.49 (inactive) | 0.253 | 0.0623
COC(=O)[C@@H]1CC[C@H](C)[C@@H](c2ccc(C)cc2)N1C(=O)c1ccc(C=NOC[C@@H](C)[C@H](OCc2ccccc2)C(C)C)cc1 | -0.613 | 0.191 | -0.0707 | 0.41 | 1.13 | 0.855 | 1 | -0.229 (inactive) | 0.38 | 0.0373
CC(C)(C)N1C(=O)[C@H]2[C@H]3[C@H](O)C=CC(=O)[C@@H]3CC[C@H]2C1=O | -0.623 | 0.0741 | -0.132 | 0.412 | 0.437 | -0.261 | 0.368 | -0.757 (inactive) | 0.229 | 0.0251
CO[C@@H]1C=CCC(=O)N[C@@H](C)C(=O)OC[C@@H](OC)[C@H](C)CCCC(=O)OC[C@H]1C | -0.198 | 2.55 | -0.129 | 0.361 | 0.0208 | -0.677 | -0.951 | 0.313 (inactive) | -0.331 | 0.176
CC(C)CON=C1C[C@@H](O)[C@@H](O)[C@@H]2[C@@H]3C(=O)N(C[C@@H]4CCCO4)C(=O)[C@@H]3CC[C@@H]12 | -0.308 | -0.0385 | -0.132 | 0.0654 | -0.489 | -0.672 | -0.321 | -0.108 (inactive) | -0.271 | -0.0994
CCOC(=O)[C@H](Cc1ccccc1)NC(=O)CCC1CC(OC(=O)NCc2cccc3ccccc23)CC2(CCCC(COC(=O)NCc3cccc(C(F)(F)F)c3)O2)O1 (stereo not given in full) | -0.223 | -0.549 | -0.0934 | 0.19 | 0.211 | 0.567 | 0.74 | -1.05 (inactive) | -0.143 | -0.0645
CCOC(=O)[C@H](CC(C)C)NC(=O)CCC1CC(OC(=O)NCCc2ccc(F)cc2)CC2(CCCC(COC(=O)NCCc3ccccc3OC)O2)O1 (stereo not given in full) | -0.329 | 0.0726 | -0.0806 | 0.363 | 0.41 | 1.08 | 0.577 | 0.617 (inactive) | 0.216 | -0.134
COC(=O)[C@H](C)NC(=O)CCC1CC(OC(=O)NCc2ccc3c(c2)OCO3)CC2(CCCC(COC(=O)NCC3CCCCC3)O2)O1 (stereo not given in full) | -0.632 | 0.0369 | -0.0158 | 0.847 | 1.08 | 0.586 | 1.18 | 0.0762 (inactive) | 0.315 | 0.231
CO[C@@H]1COC(=O)CC=C[C@@H](C)[C@H](OC)COC(=O)[C@@H](C)COC(=O)CC=C[C@H]1C | -0.404 | 0.812 | 0.553 | -0.552 | -1.27 | -0.245 | -0.844 | -0.182 (inactive) | -0.387 | 0.312
CCOC(=O)CCN1C(=O)[C@H]2[C@H]3[C@H](O)[C@H](O)CC(=NNC(=O)OCc4ccccc4)[C@@H]3CC[C@H]2C1=O | -0.326 | 0.695 | -0.158 | 0.504 | 0.88 | 0.716 | 0.971 | -0.518 (inactive) | 0.111 | -0.189
CC(CCN1CCCCc2nc(C)c(C)cc21)=NOC[C@@H](C)[C@H](OCc1ccccc1)C(C)C | -0.443 | -0.548 | -0.29 | -0.776 | -1.38 | -0.559 | -0.545 | -0.688 (inactive) | -2.12 | -0.0423
CCN1C(=O)[C@H]2[C@H]3[C@H](O)[C@H](O)CC(=O)[C@H]3CC[C@H]2C1=O | -0.652 | 0.481 | -0.0566 | 0.39 | 0.132 | 0.298 | 0.81 | 0.276 (inactive) | 0.0722 | 0.0373
C#CCCCON=C1C[C@@H](O)[C@@H](O)[C@@H]2[C@@H]3C(=O)N(CC)C(=O)[C@@H]3CC[C@@H]12 | -0.572 | 0.278 | -0.143 | 0.722 | 0.656 | 0.614 | 0.636 | -0.0351 (inactive) | 0.276 | 0.235
O=C1[C@H]2[C@H]3[C@H](O)[C@H](O)CC(=NOC[C@@H](O)COCc4ccco4)[C@H]3CC[C@H]2C(=O)N1Cc1ccccc1 | -0.414 | 1.33 | -0.21 | 0.17 | -0.224 | -0.346 | 0.299 | 0.272 (inactive) | -0.222 | -0.132
